Assay results as given in PubChem BioAssay (NCI).
The panel holds about 83,000 compounds, 20% with a hit somewhere; the sample as a whole holds those more often.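 Cell lines were cultured in 96-well plates, exposed to a single compound concentration, and assessed for percent growth 48 hours later.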 Activity calls are given as the source filed them. Rule for the calls: active = growth percent below 10; inactive = the rest.

Columns and labels:
Assay in all cases: NCI-60 one-dose screen, 48 h (100 = growth as untreated, 0 = no growth, -100 = all killed)
T-47D breast = details: 10 µM
BT-549 breast = details: 10 µM unless noted
MDA-MB-435 melanoma = details: 10 µM unless noted
SW-620 colon = details: 10 µM unless noted
MCF7 breast = details: 10 µM unless noted
HCT-116 colon = details: 10 µM unless noted
HCC-2998 colon = details: 10 µM unless noted
KM12 colon = details: 10 µM unless noted

Measured: growth

COc1nc2c(cc1S(=O)(=O)c1ccccc1)CCc1c-2cnn1-c1cccc(Cl)c1
inactive: T-47D breast 59.6% | BT-549 breast 80.8% | MDA-MB-435 melanoma 63% | SW-620 colon 93.7% | MCF7 breast 87.5% | HCT-116 colon 62.9% | HCC-2998 colon 101% | KM12 colon 85.4%

O=C1C(Br)=C(c2ccccc2)C(=O)C(Br)=C1c1ccccc1
inactive: T-47D breast 73.4% | BT-549 breast 97.7% | MDA-MB-435 melanoma 91.4% | SW-620 colon 94.2% | MCF7 breast 92.6% | HCT-116 colon 90.3% | HCC-2998 colon 98.2% | KM12 colon 102%

O=C(C[Si](CC(=O)c1cccc(C(F)(F)F)c1)CC(=O)c1cccc(C(F)(F)F)c1)c1cccc(C(F)(F)F)c1
inactive: T-47D breast 98.7% | BT-549 breast 87.2% | MDA-MB-435 melanoma 26% | SW-620 colon 35% | MCF7 breast 86.3% | HCT-116 colon 23.5% | HCC-2998 colon 83.6%

O=C(O)CCN1CCN(c2cccc(Cl)c2)CC1
inactive: T-47D breast 98.3% | BT-549 breast 104% | MDA-MB-435 melanoma 93.1% | SW-620 colon 107% | MCF7 breast 86.1% | HCT-116 colon 102% | HCC-2998 colon 114% | KM12 colon 114%

C1CCC([PH+](C2CCCCC2)C2CCCCC2[PH+](C2CCCCC2)C2CCCCC2)CC1.O=C(C1[CH-]CCCC1)C1CCCC[N-]1.[Au] (stereo not given)
inactive: T-47D breast 10.3%

C[C@@H](Oc1cc(-c2cnn(C3CC4(CCCNC4)C3)c2)cnc1N)c1c(Cl)ccc(F)c1Cl (stereo not given in full)
inactive: T-47D breast 20.4% | BT-549 breast 73.4% | MDA-MB-435 melanoma 12.6% | HCC-2998 colon 15.3%
active: SW-620 colon -4.07% | MCF7 breast -14.5% | HCT-116 colon -11.8%

C[C@@H](Oc1cc(-c2cnn(C3CC4(CNC4)C3)c2)cnc1N)c1c(Cl)ccc(F)c1Cl
inactive: T-47D breast 43.3% | BT-549 breast 80.3% | MDA-MB-435 melanoma 41% | SW-620 colon 23.8% | HCT-116 colon 16.7% | HCC-2998 colon 57.1%
active: MCF7 breast 9.06% | KM12 colon -18.5%

COc1cccc(C2C3=C(COC3=O)N(CCO)c3cc4c(cc32)CCC4)c1 (stereo not given)
inactive: T-47D breast 77.7% | SW-620 colon 18.8%
active: BT-549 breast 1.24% | MDA-MB-435 melanoma -32.7% | MCF7 breast 9.39% | HCT-116 colon -9.32% | HCC-2998 colon -20.6% | KM12 colon -42.8%

O=C1/C(=C/c2ccc(F)cc2)CN(Cc2cn(CCNc3ccnc4cc(Cl)ccc34)nn2)C/C1=C\c1ccc(F)cc1
active: T-47D breast -31.2% | BT-549 breast -91.1% | MDA-MB-435 melanoma -86.5% | SW-620 colon -70.5% | MCF7 breast -79.6% | HCT-116 colon -84.5% | HCC-2998 colon -92.1% | KM12 colon -71.4%

C[C@@H](Oc1cc(-c2cnn(C3CC4(CCNCC4)C3)c2)cnc1N)c1c(F)ccc(Cl)c1Cl
inactive: BT-549 breast 58.6%
active: T-47D breast -27.9% | MDA-MB-435 melanoma -70.4% | SW-620 colon -46% | MCF7 breast -34.6% | HCT-116 colon -22.5% | HCC-2998 colon 6.25%

Cc1nc2cc(Nc3nc(Cl)nc(Nc4ccc(F)cc4)n3)ccc2n1Cc1ccccc1
inactive: T-47D breast 57% | BT-549 breast 90.6% | MDA-MB-435 melanoma 95.6% | SW-620 colon 84.8% | MCF7 breast 61.5% | HCC-2998 colon 94.5% | KM12 colon 69.2%
active: HCT-116 colon 3.88%

Cc1ccc2c(N/N=C\c3ccco3)cc(C)nc2n1
inactive: T-47D breast 37.4% | BT-549 breast 87.7% | MDA-MB-435 melanoma 36.6% | SW-620 colon 39.5% | MCF7 breast 71.8% | HCT-116 colon 21.5% | HCC-2998 colon 65.4% | KM12 colon 74.8%

COc1ccc2nc(-n3nc(C)cc3C)c(-n3nc(C)cc3C)nc2c1
inactive: T-47D breast 105% | BT-549 breast 104% | MDA-MB-435 melanoma 102% | SW-620 colon 107% | MCF7 breast 109% | HCT-116 colon 96% | HCC-2998 colon 89.8% | KM12 colon 116%

CCCCCCCCCCCCCCNc1nc(CO)ncc1-c1ccc(C(F)(F)F)cc1
inactive: T-47D breast 95.6% | BT-549 breast 110% | MDA-MB-435 melanoma 102% | SW-620 colon 103% | MCF7 breast 96.2% | HCT-116 colon 94.1% | HCC-2998 colon 99.4% | KM12 colon 99.4%

COc1ccc(OC)c(C2C(C#N)=C(N)Oc3cc(O)ccc32)c1 (stereo not given)
inactive: T-47D breast 86.7% | BT-549 breast 94.1% | MDA-MB-435 melanoma 83.4% | SW-620 colon 101% | MCF7 breast 99.3% | HCT-116 colon 96.3% | HCC-2998 colon 109% | KM12 colon 94%
